Data from PubChem BioAssay (NCI).
The panel holds about 83,000 compounds, 20% with a hit somewhere; the sample as a whole holds those more often.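 Single-dose data. Exposure time 48 hours. Values below 10 considered active.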 Active and inactive are the calls of the source.

Columns and labels:
Assay in all cases: NCI-60 one-dose screen, 48 h (100 = growth as untreated, 0 = no growth, -100 = all killed)
Conditions in all cases: 10 µM unless noted
SK-MEL-2 melanoma = tested on: SK-MEL-2 melanoma
EKVX NSCLC = tested on: EKVX NSCLC
SN12C renal = tested on: SN12C renal
UO-31 renal = tested on: UO-31 renal
TK-10 renal = tested on: TK-10 renal
ACHN renal = tested on: ACHN renal
CAKI-1 renal = tested on: CAKI-1 renal
A498 renal = tested on: A498 renal
MOLT-4 leukemia = tested on: MOLT-4 leukemia
CCRF-CEM leukemia = tested on: CCRF-CEM leukemia

Row | SMILES | growth (SK-MEL-2 melanoma) | growth (EKVX NSCLC) | growth (SN12C renal) | growth (UO-31 renal) | growth (TK-10 renal) | growth (ACHN renal) | growth (CAKI-1 renal) | growth (A498 renal) | growth (MOLT-4 leukemia) | growth (CCRF-CEM leukemia)
1 | O=C(N/N=C/c1ccncc1)c1ccccc1Nc1cccc(C(F)(F)F)c1 | 99.3% (inactive) | 91.7% (inactive) | 90.8% (inactive) | 60.9% (inactive) | 102% (inactive) | 90.5% (inactive) | 117% (inactive) | 71.9% (inactive) | 72.2% (inactive) | –
2 | O=C(O)C(/C=C/c1ccco1)=N\Nc1nc(-c2ccc(Cl)cc2)cs1 | 11.5% (inactive) | 67.1% (inactive) | 86.8% (inactive) | 38.8% (inactive) | 77.6% (inactive) | 69% (inactive) | 63.9% (inactive) | 65.2% (inactive) | 40.9% (inactive) | –
3 | C=C(C)[C@H]1CC/C(C)=C/CC[C@]2(C)O[C@H]2CC/C(COC(=O)[C@@H](OC(C)=O)[C@H](NC(=O)c2ccccc2)c2ccccc2)=C\[C@@H]1O | 119% (inactive) | 84.7% (inactive) | 93.8% (inactive) | 79.4% (inactive) | 99.7% (inactive) | 116% (inactive) | 89.6% (inactive) | 92.8% (inactive) | 98.2% (inactive) | –
4 | CN(Cc1ccccc1)c1nc(Cl)c(C2CC(c3ccc(Cl)cc3)=Cc3[nH][nH]c(=O)c32)s1 (stereo unspecified) | 99.7% (inactive) | 99.6% (inactive) | 89.4% (inactive) | 69.2% (inactive) | 99.1% (inactive) | 93.5% (inactive) | 86.2% (inactive) | 111% (inactive) | 96.3% (inactive) | –
5 | COc1ccc(/C=C(/c2ccccc2)[N+](=O)[O-])cc1 | -49.7% (active) | -29.6% (active) | -38.4% (active) | -100% (active) | -83.2% (active) | -97.4% (active) | -88.3% (active) | 10% (inactive) | -15.5% (active) | –
6 | COc1cc(COC(=O)CCCCC[P+](c2ccccc2)(c2ccccc2)c2ccccc2)c(OC)c2c1OCO2 | 68.4% (inactive) | 73% (inactive) | 51% (inactive) | 91.4% (inactive) | 75.6% (inactive) | 98.5% (inactive) | 72.7% (inactive) | 52.5% (inactive) | 93.3% (inactive) | –
7 | NNC(=O)/C(=C\c1ccc([N+](=O)[O-])cc1)CC(=O)c1ccc(Cl)c(Cl)c1 | 95.7% (inactive) | 69.5% (inactive) | 88% (inactive) | 58.6% (inactive) | 97.5% (inactive) | 91.1% (inactive) | 66.8% (inactive) | – | 61.4% (inactive) | 80.9% (inactive)
8 | O=C1Nc2c(ccc(Cl)c2Cl)/C1=C/c1ccc(O)cc1 | 108% (inactive) | 62.1% (inactive) | 97.4% (inactive) | 61.8% (inactive) | 101% (inactive) | 87.6% (inactive) | 59.7% (inactive) | 115% (inactive) | 77.3% (inactive) | –
9 | CCOC(=O)c1c(SC)nn(-c2cc(=O)[nH]c3ccc(Br)cc23)c1N | 99% (inactive) | 88.2% (inactive) | 108% (inactive) | 81% (inactive) | 110% (inactive) | 98.3% (inactive) | 87.2% (inactive) | 110% (inactive) | 111% (inactive) | –
10 | CN(C)C(=O)OCc1nc2c(N3CCOCC3)nc(-c3ccccc3)nc2n1C | -73.5% (active) | -56.8% (active) | -90.7% (active) | -100% (active) | -77.7% (active) | -99.8% (active) | -91.7% (active) | -32.3% (active) | -3.34% (active) | –
11 | CC(C)Cc1ccc(C(C)C(=O)NCc2c[nH]c3ccc(Cl)cc23)cc1 (stereo unspecified) | 92% (inactive) | 85.9% (inactive) | 94% (inactive) | 65.4% (inactive) | 107% (inactive) | 86.6% (inactive) | 81.7% (inactive) | – | 65.6% (inactive) | 73.8% (inactive)
12 | Clc1cc(Cl)cc(N2N=C(c3cccc(Nc4ccncc4)c3)CC2c2ccccc2)c1 (stereo unspecified) | 97.1% (inactive) | 87.6% (inactive) | 71.4% (inactive) | 62% (inactive) | 89.9% (inactive) | 14.9% (inactive) | 27% (inactive) | 103% (inactive) | 2.51% (active) | –
13 | CN1C(=O)N(C)[C@H]2NC(NN)=N[C@H]21 | 108% (inactive) | 99.1% (inactive) | 99.8% (inactive) | 93.5% (inactive) | 97.4% (inactive) | 104% (inactive) | 89.2% (inactive) | 97.9% (inactive) | 101% (inactive) | –
14 | CCNC(=O)c1[nH]cc(-c2ccc(OC)cc2)c1-c1cc(OC)c(OC)c(OC)c1 | 67.5% (inactive) | 62.4% (inactive) | 60.5% (inactive) | 30.7% (inactive) | 83.9% (inactive) | 35.8% (inactive) | 29.4% (inactive) | -14% (active) | 92% (inactive) | –
15 | COc1cc(CNC(=O)CCCCC[P+](c2ccccc2)(c2ccccc2)c2ccccc2)c(OC)c2c1OCO2 | 60.3% (inactive) | 71.8% (inactive) | 75.4% (inactive) | 92.3% (inactive) | 84.3% (inactive) | 106% (inactive) | 89.4% (inactive) | 78.8% (inactive) | 99.2% (inactive) | –
16 | O=C(CN1CCOCC1)Nc1ccc2ncnc(Nc3ccc(OCc4cccc(F)c4)c(Cl)c3)c2c1 | 88.1% (inactive) | 25.1% (inactive) | 48.1% (inactive) | 30.7% (inactive) | 37.8% (inactive) | 24.5% (inactive) | 45.8% (inactive) | 28% (inactive) | 47.9% (inactive) | –
17 | O=C(NCCc1ccccn1)OCc1nc2nc(Cl)nc(N3CCOCC3)c2[nH]1 | -16% (active) | 72.4% (inactive) | 28.6% (inactive) | 31.8% (inactive) | -29.4% (active) | -94.9% (active) | 7.47% (active) | – | 4.05% (active) | 0.909% (active)
18 | CC(C)NC(=O)N1C(=O)CCC1NNC(=O)c1ccc([N+](=O)[O-])cc1 (stereo unspecified) | 93.1% (inactive) | 110% (inactive) | 102% (inactive) | 92% (inactive) | 101% (inactive) | 106% (inactive) | 100% (inactive) | – | 98.7% (inactive) | 104% (inactive)
19 | O=CNc1cc(Cl)cc(Cl)c1 | 100% (inactive) | 96.7% (inactive) | 95.9% (inactive) | 90.1% (inactive) | 101% (inactive) | 101% (inactive) | 92.3% (inactive) | – | 97.5% (inactive) | 101% (inactive)
20 | O=C(N=Nc1c(O)[nH]c2ccc(F)cc12)c1cc2ccccc2[nH]1 | 91% (inactive) | 89% (inactive) | 91.2% (inactive) | 76.2% (inactive) | 106% (inactive) | 100% (inactive) | 80.7% (inactive) | – | 99.2% (inactive) | 99.5% (inactive)
21 | O=C(CNCCO)Nc1ccc2ncnc(Nc3ccc(OCc4cccc(F)c4)c(Cl)c3)c2c1 | 98.2% (inactive) | 42.6% (inactive) | 51.6% (inactive) | 50.1% (inactive) | 56% (inactive) | 38% (inactive) | 63.3% (inactive) | – | 78.5% (inactive) | 80.4% (inactive)
22 | CN1CCN(c2ccc3nc(-c4cc(C(C)(C)C)c(O)c(C(C)(C)C)c4)[nH]c3c2)CC1 | 82.5% (inactive) | 86.4% (inactive) | 88.2% (inactive) | 61.3% (inactive) | 90.5% (inactive) | 87.3% (inactive) | 68.6% (inactive) | – | 39.6% (inactive) | 14.5% (inactive)
23 | O=C(Nc1ccc2cc3ccc(NC(=O)NC4CCCCC4)cc3nc2c1)NC1CCCCC1 | 97.3% (inactive) | 95.1% (inactive) | 88.2% (inactive) | 89.1% (inactive) | 100% (inactive) | 100% (inactive) | 93.3% (inactive) | – | 9.49% (active) | 25.1% (inactive)
24 | CCCCCCCCCCCC(=O)C(CCCCCCCCCC)C(=O)Nc1ccccc1 (stereo unspecified) | 98.8% (inactive) | 108% (inactive) | 98.1% (inactive) | 86.1% (inactive) | 95.1% (inactive) | 100% (inactive) | 97% (inactive) | – | 89.3% (inactive) | 103% (inactive)
25 | Clc1ccc2c(c1)c(-c1ccccc1)nc1nncn12 | 102% (inactive) | 109% (inactive) | 104% (inactive) | 90.8% (inactive) | 114% (inactive) | 117% (inactive) | 105% (inactive) | – | 96.7% (inactive) | 101% (inactive)
26 | Cc1cc(C)n(Nc2nc3ccccc3[nH]c2=O)c(=O)c1C#N | 108% (inactive) | 88.2% (inactive) | 89.8% (inactive) | 78.8% (inactive) | 111% (inactive) | 94.1% (inactive) | 89.9% (inactive) | – | 96.7% (inactive) | 109% (inactive)
27 | CCOc1cc(CNc2ccc(N3CCOCC3)c(C(=O)O)c2)ccc1OC | 98.7% (inactive) | 96.9% (inactive) | 94.2% (inactive) | 98.1% (inactive) | 94.7% (inactive) | 108% (inactive) | 102% (inactive) | – | 104% (inactive) | 106% (inactive)
28 | COc1ccc(C2CC(n3nnnc3-c3ccccc3)=NN2)cc1 (stereo unspecified) | 69.3% (inactive) | 66.2% (inactive) | 78.1% (inactive) | 35.3% (inactive) | 82.6% (inactive) | 42.1% (inactive) | 8.64% (active) | – | 50.3% (inactive) | 39.6% (inactive)
29 | O=S(=O)(NCCNc1nccc(-c2c(-c3ccc(F)c(O)c3)nc3sccn23)n1)c1ccccc1 | 12.7% (inactive) | 101% (inactive) | 64.1% (inactive) | 49.9% (inactive) | 138% (inactive) | 57.5% (inactive) | 54.6% (inactive) | – | 52.8% (inactive) | 37.2% (inactive)
